Screening results as filed in PubChem BioAssay.
ssDAF12 agonist = S. stercoralis DAF-12 nuclear receptor activators, primary screen, cell-based, luminescence, HEK293, GRIP1 co-expression, lit1-tk-luc; Nuclear hormone receptor DAF-12 (Strongyloides stercoralis); HEK293 ssDAF-12/GRIP1 lit1-tk-luc reporter; % of 3 µM dafachronic acid response; activation, % at 6.8 µM; hit rate 1% among 370,000; AID 652126, 2013;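 active means activation above the mean over all tested compounds plus 3 SD, cut at about 0.9% in these data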
hgDAF12 agonist = H. glycines DAF-12 receptor agonists, primary screen, cell-based, luminescence, HEK293, GAL4 fusion, UAS-luciferase | activation, % at 6.8 µM | HEK293 GAL4-hgDAF12 UAS-luciferase reporter, agonist luminescence; normalized to butyrate control | hit rate 1.8% among 370,000;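 active means activation above a cutoff set at the mean of all screened compounds plus 3 SD, cut at about 10% in these data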
hcDAF12 agonist = H. contortus DAF-12 nuclear receptor activators, primary screen, cell-based, luminescence, HEK293, lit1-tk-luc reporter; HEK293 hcDAF-12 lit1-tk-luc reporter; 0% DMSO, 100% Δ7-dafachronic acid; activation, % at 6.8 µM; hit rate 1.4% among 370,000;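 active means activation above the mean of all tested compounds plus 3 SD, cut at about 5.5% in these data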
DAX1 inh-1 = DAX1 (NR0B1) inhibitors on StAR promoter, primary screen, cell-based, luminescence, SF-1 (NR5A1), full-length DAX-1 | HEK293T StAR-luciferase reporter, SF-1/DAX-1 repression relief | inhibition, % at 6.8 µM | hit rate 1.1% among 370,000 | AID 652010, 2013;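 active means inhibition above the mean over all tested compounds plus 3 SD, cut at about 3.6% in these data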;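 further: higher inhibition means more luminescence from relief of DAX-1 repression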
DAX1 inh-2 = DAX1 (NR0B1) inhibitors, primary screen, cell-based, HEK293, Gal4-DAX1, luciferase luminescence; Nuclear receptor subfamily 0 group B member 1 (Homo sapiens), P51843; HEK293 Gal4-DAX1 luciferase reporter; inhibition, % at 6.75 µM; hit rate 0.99% among 340,000; AID 504766, 2011;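 active means inhibition above the mean over all tested compounds plus 3 SD, cut at about 4.2% in these data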;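 further: inhibition shows as a rise in luminescence from relieved DAX1 repression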
Target sequence (P51843 207-470 limits assumed): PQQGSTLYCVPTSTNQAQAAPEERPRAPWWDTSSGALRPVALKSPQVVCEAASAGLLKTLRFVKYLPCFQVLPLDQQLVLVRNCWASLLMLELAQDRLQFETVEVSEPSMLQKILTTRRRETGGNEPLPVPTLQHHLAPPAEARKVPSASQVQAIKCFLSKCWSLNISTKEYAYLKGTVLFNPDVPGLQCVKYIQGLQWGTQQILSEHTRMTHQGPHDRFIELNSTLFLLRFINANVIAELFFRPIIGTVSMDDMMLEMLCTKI
Each line names hits and unclear results; the compound was inactive in the other large screens; ! = not confirmed by another sample. The list is not random: actives were taken first. Their share in the collection is about 4.1%.

CC1=C2NC(N)=[N+](Cc3ccc4c(c3)OCO4)CC2NOC1 (configuration not stated)	none (no result: DAX1 inh-1, DAX1 inh-2)
O=C(c1ccco1)[C@@H]1[C@@H]2C(=O)N(c3ccc(F)cc3)C(=O)[C@@H]2C2c3ccccc3C=CN21 (some centres not stated)	none (no result: DAX1 inh-2)
O=C(c1cccc(C(F)(F)F)c1)N1CC[C@H]2[C@H](CCCN2Cc2ccc(F)cc2)C1	none (no result: DAX1 inh-2)
Cc1cc(C)n(-c2ccc(C(=O)N3CCN(S(=O)(=O)c4ccc(OC(F)(F)F)cc4)CC3)cc2)n1	none
CC(=O)Nc1cc(NC(C)=O)c(N=Nc2ccccc2)cc1C	DAX1 inh-2 4.7
CCN(CC)CCCNC(=O)CCC(=O)Nc1ccc2nc(N3CCCCC3)cc(C)c2c1	DAX1 inh-2 6.7
O=C(COC(=O)c1ccc(Sc2ncn[nH]2)c([N+](=O)[O-])c1)Nc1ccc(Cl)c(Cl)c1	none (no result: DAX1 inh-2)
CCC[C@H]1[C@@H](NC(=S)Nc2ccccc2Cl)CC[C@@]23CCCN2C(=O)CCC[C@@H]13	none (no result: DAX1 inh-1, DAX1 inh-2)
Cc1cccc(NC(=S)N/C(=N/S(=O)(=O)c2ccccc2)c2ccccc2)c1	hgDAF12 agonist 12!
Cc1ccc(-c2cc(C(=O)N3CCOCC3)c3ccccc3n2)cc1	none
COc1cccc(C2N(c3ccc(Cl)cc3)C(=O)C3CCCN32)c1 (configuration not stated)	DAX1 inh-2 6.4
CNC(=S)NNC(=O)c1oc2nc(-c3ccccc3)cc(C)c2c1N	hcDAF12 agonist 6.1
Fc1cccc(CSc2nc3ccncc3[nH]2)c1	DAX1 inh-1 4.4
Cc1ccn2cc(-c3cccc(NC(=O)C(C)C)c3)nc2c1	none
CSc1nsc(SCC(=O)Nc2ccc(OC(C)=O)cc2)n1	hgDAF12 agonist 11
COc1cccc(-c2nnc(N)o2)c1	none
O=C1OCC2=C1C(c1ccccc1)CC(=O)N2c1ccc(F)cc1 (configuration not stated)	hgDAF12 agonist 12
COC(=O)[C@H](C(C)C)N(CCCc1cn(CC2CCCCC2)nn1)S(=O)(=O)c1ccccc1Br	none (no result: DAX1 inh-2)
c1cncc(Cc2cc3ccccc3[nH]2)c1	none
CCOC(=O)[C@@]12CCCC3=C1N(CCC3)C(=O)[C@H]2CC(=O)NCc1ccc(C)o1	none (no result: DAX1 inh-2)
O=C(c1cc2cc(Cl)ccc2[nH]1)N1CCN(C(=O)c2ccco2)CC1	hcDAF12 agonist 5.9
Cc1ccc(C(=O)NCC(=O)Nc2ccc3c(c2)CCC3)cc1C	none
CCOc1ccc(S(=O)(=O)Nc2cc(SCC(=O)O)c(O)c3ccccc23)cc1	ssDAF12 agonist 1.5
CCOc1ccc(-n2c(SCC(=O)Nc3ccc(S(=O)(=O)Nc4cc(C)nc(C)n4)cc3)nnc2-c2ccc(OC)cc2)cc1	none (no result: DAX1 inh-2)
O=C1Nc2ccccc2S/C1=C/c1cccs1	ssDAF12 agonist 1.3
Cc1cc(N=Nc2ccccc2)cc(C)c1NC(=O)C(F)(F)F	DAX1 inh-2 5.1
Cc1ccc2ccccc2c1C(O)c1ncc(-c2ccc(Cl)cc2)[nH]1 (configuration not stated)	none (no result: DAX1 inh-2)
O=C(CCc1ccccc1)NC(=S)Nc1ccccc1Br	DAX1 inh-2 8.4
CCOc1ccc(N(CC(=O)NC(C)(C)C)S(=O)(=O)c2c(C)noc2C)cc1	DAX1 inh-2 6.8
CC1(NC(=O)Nc2ccccc2)CCS(=O)(=O)C1 (configuration not stated)	none (no result: DAX1 inh-2)
O=C(Nc1ccccc1)c1ccn[nH]1	DAX1 inh-2 4.3
O=C(C1CCCO1)N1CCc2ccccc21 (configuration not stated)	ssDAF12 agonist 1.8
O=C(NCC(=O)N1CCCCCCC1)c1ccc(Br)o1	DAX1 inh-2 6.0
Cc1ccc(S(=O)(=O)N2C[C@H]3C(=O)C[C@@H]4C(=O)N(c5ccccc5)C(=O)[C@@H]4[C@@H]3C[C@H]2c2cccs2)cc1	none (no result: DAX1 inh-2)
COC(=O)/C(=C/c1cn(C(C)=O)c2ccccc12)[N+](=O)[O-]	hcDAF12 agonist 5.7 (no result: DAX1 inh-2)
NC(=O)C1CCN(c2nc(-c3ccc4c(c3)CCO4)cs2)CC1	none (no result: DAX1 inh-1, DAX1 inh-2)
CC(C)C1=NN(C(=O)c2ccccc2)C(O)(C(C)(C)C)C1 (configuration not stated)	hgDAF12 agonist 12
COc1ccc(CNCC#Cc2cccnc2)c(OC)c1	none (no result: DAX1 inh-2)
Nc1nc(CSC(=S)N2CCOCC2)nc(Nc2ccccc2)n1	hcDAF12 agonist 6.1, DAX1 inh-2 5.0
CC(=O)Nc1ccc(N2C(=O)CC(Sc3nc4ccccc4s3)C2=O)cc1 (configuration not stated)	ssDAF12 agonist 3.9
O=C1C2CCCN2C(c2ccc(F)c(F)c2)N1c1cccc(Cl)c1 (configuration not stated)	DAX1 inh-2 4.4
O/N=C(/CCc1ccccc1)c1ccc2c(c1)OCCO2	hgDAF12 agonist 11
CC(C)(C)OC(=O)N(CCc1ccccc1)Cc1cccc(OCc2cccc(NC(=O)c3ccccc3)c2)c1	DAX1 inh-1 4.1
O=C(CCc1ccccc1)NNC(=O)c1ccccc1Br	DAX1 inh-2 5.0
CCOc1ccc(/C=N/Nc2nc(C)cs2)c(O)c1	DAX1 inh-2 4.5
Cc1cc(SCC(=O)NCCC2=CCCCC2)nc2ccccc12	none
C=CCNCc1ccc(OC)cc1OC	none (no result: DAX1 inh-2)
CC(NCCc1ccc(S(N)(=O)=O)cc1)C(=O)NCCc1ccc(F)cc1 (configuration not stated)	DAX1 inh-2 5.1
C[C@@H]1CN([C@@H](C)CO)S(=O)(=O)c2ccc(Br)cc2O[C@@H]1CN(C)Cc1ccc2c(c1)OCO2	none (no result: DAX1 inh-2)
O=C(c1cccs1)N1CCC(c2ccccc2)C1 (configuration not stated)	hgDAF12 agonist 12
CCCCCC/C(C)=C1/SC(=S)NC1=O	none
CCOC(=O)CSC1=C(C#N)C(c2ccccc2OCC)C(C#N)C(=O)N1 (configuration not stated)	DAX1 inh-2 4.2
CCOC(=O)[C@]12CCCC=C1N(Cc1ccc(Cl)cc1Cl)C(=O)[C@H](CC(=O)NCc1cccs1)C2	none (no result: DAX1 inh-2)
CCC[C@H]1[C@@H](OC(=O)NCc2ccc(C)o2)CC[C@@]23CCCN2C(=O)CCC[C@@H]13	none (no result: DAX1 inh-1, DAX1 inh-2)
Cc1ccc2nc(-c3ccccc3)c(Cc3ccsc3)n2c1	ssDAF12 agonist 2.1 (no result: DAX1 inh-2)
COc1ccccc1N1CCN(/N=C/C=C\c2ccco2)CC1	DAX1 inh-1 4.1
Fc1ccccc1/C=N/Nc1ncnc2nc[nH]c12	DAX1 inh-1 3.8
CCC[C@H]1[C@@H](OC(=O)NCCc2c[nH]c3ccccc23)CC[C@@]23CCCN2C(=O)CCC[C@@H]13	none (no result: DAX1 inh-1, DAX1 inh-2)
O=C1c2ccccc2C(c2nnnn2-c2ccc3c(c2)OCCO3)N1CCc1ccccc1F (configuration not stated)	DAX1 inh-1 4.4 (no result: DAX1 inh-2)
COc1ccc(-c2cc3nc(CCl)[nH]c(=O)c3s2)cc1	hgDAF12 agonist 12, hcDAF12 agonist 5.9
